This is a sample that favours compounds with a hit; in the whole collection about 4.1% have one here.
ssDAF-12 act: S. stercoralis DAF-12 nuclear receptor activators, primary screen, cell-based, luminescence, HEK293, GRIP1 co-expression, lit1-tk-luc; HEK293 ssDAF-12/GRIP1 lit1-tk-luc reporter; % of 3 µM dafachronic acid response; 370,000 tested, 1% active; Nuclear hormone receptor DAF-12 (Strongyloides stercoralis); activation, % at 6.8 µM;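 active = activation above the mean over all tested compounds plus 3 SD, cut at about 0.9% in these data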;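 also: 0% = DMSO-only wells and 100% = 3 µM delta7-dafachronic acid wells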
DAX1 inh-1: DAX1 (NR0B1) inhibitors on StAR promoter, primary screen, cell-based, luminescence, SF-1 (NR5A1), full-length DAX-1; 370,000 tested, 1.1% active; HEK293T StAR-luciferase reporter, SF-1/DAX-1 repression relief; inhibition, % at 6.8 µM;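 active = inhibition above the mean over all tested compounds plus 3 SD, cut at about 3.6% in these data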;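 also: 0% = DAX-1 cells with DMSO and 100% = cells lacking DAX-1 with DMSO; higher inhibition means more luminescence from relief of DAX-1 repression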
DAX1 inh-2: DAX1 (NR0B1) inhibitors, primary screen, cell-based, HEK293, Gal4-DAX1, luciferase luminescence; AID 504766, 2011; inhibition, % at 6.75 µM; Nuclear receptor subfamily 0 group B member 1 (Homo sapiens), P51843; 340,000 tested, 0.99% active; HEK293 Gal4-DAX1 luciferase reporter;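 active = inhibition above the mean over all tested compounds plus 3 SD, cut at about 4.2% in these data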;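 also: 0% = DAX1-transfected cells with DMSO and 100% = empty-vector control cells with DMSO; inhibition shows as a rise in luminescence from relieved DAX1 repression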
hgDAF12 agonist: H. glycines DAF-12 receptor agonists, primary screen, cell-based, luminescence, HEK293, GAL4 fusion, UAS-luciferase; 370,000 tested, 1.8% active; activation, % at 6.8 µM; HEK293 GAL4-hgDAF12 UAS-luciferase reporter, agonist luminescence; normalized to butyrate control; Nuclear hormone receptor DAF-12 (Heterodera glycines), GAL4 fusion; AID 687014, 2013;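 active = activation above a cutoff set at the mean of all screened compounds plus 3 SD, cut at about 10% in these data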;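 also: 0% = DMSO wells and 100% = sodium butyrate wells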
hcDAF-12 act: H. contortus DAF-12 nuclear receptor activators, primary screen, cell-based, luminescence, HEK293, lit1-tk-luc reporter. HEK293 hcDAF-12 lit1-tk-luc reporter; 0% DMSO, 100% Δ7-dafachronic acid. 370,000 tested, 1.4% active. AID 652067, 2013. activation, % at 6.8 µM;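 active = activation above the mean of all tested compounds plus 3 SD, cut at about 5.5% in these data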;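 also: 100% = response to 3 µM Δ7-dafachronic acid high control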
LXR ag: LXR agonists, Gal4 luciferase reporter, confirmation, counter-screen for hcDAF-12 agonist project, cell-based, luminescence, HEK293, H. contortus campaign; activation, % at 6.8 µM; 3,400 tested, under 10 active; HEK293 Gal4-LXR tk-luc reporter, 24 h; normalized: DMSO 0%, positive control 100%; shares compounds with hcDAF-12 act;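 active = mean percent activation of the reporter above a cutoff set as the average over tested compounds plus their standard deviation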
Target sequence (P55055 whole entry, looked up, the tested form may be a part): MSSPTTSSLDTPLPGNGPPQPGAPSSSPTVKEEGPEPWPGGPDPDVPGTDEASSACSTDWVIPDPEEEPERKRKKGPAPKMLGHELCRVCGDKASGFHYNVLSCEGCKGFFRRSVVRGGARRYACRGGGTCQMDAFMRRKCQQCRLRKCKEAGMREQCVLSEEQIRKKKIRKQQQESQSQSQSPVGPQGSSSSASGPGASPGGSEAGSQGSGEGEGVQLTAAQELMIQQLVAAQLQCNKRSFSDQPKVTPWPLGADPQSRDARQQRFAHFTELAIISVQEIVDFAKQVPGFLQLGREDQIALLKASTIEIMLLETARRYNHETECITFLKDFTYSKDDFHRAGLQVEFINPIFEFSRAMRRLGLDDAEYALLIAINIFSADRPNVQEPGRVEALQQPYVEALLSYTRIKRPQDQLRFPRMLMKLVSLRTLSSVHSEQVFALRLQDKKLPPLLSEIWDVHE
hcDAF12 conf: H. contortus DAF-12 receptor agonists, confirmation, cell-based, luminescence, HEK293, lit1-tk-luc, triplicate. shares compounds with hcDAF-12 act. HEK293 hcDAF-12 lit1-tk-luc reporter; % of Δ7-dafachronic acid response. activation, % at 6.8 µM. 3,400 tested, 61% active. AID 743032, 2013;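 active = mean activation across triplicate tests above the threshold derived from the earlier primary screen, cut at about 5.5% in these data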;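 also: 0% = DMSO only wells and 100% = 3 µM Δ7-dafachronic acid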
Active calls of the source: *; · = not tested or not shown.

SMILES	ssDAF-12 act	DAX1 inh-1	DAX1 inh-2	hgDAF12 agonist	hcDAF-12 act	LXR ag	hcDAF12 conf
Cn1c(=NN=Cc2ccccc2OCCO)sc2ccccc21	1.7*	3.5	1.8	9.5	7.8*	0.4	7.9*
Cc1cccnc1NC(=O)COc1ccc2oc3c(c2c1)CCCC3	-1.3	-0.4	-0.1	-0.7	0.5	·	·
CN(C)c1ccc(N=Nc2ccccc2Br)cc1	1.6*	3.0	0.2	12.0*	20.1*	1.7	18.9*
COc1ccc(Cl)cc1S(=O)(=O)N1CCN=C1C	1.6*	0.6	1.1	-1.3	12.2*	-0.2	2.4
COCCCN1C(=O)[C@H](CC(=O)N2CCN(C(=O)c3ccco3)CC2)[C@]2(C(=O)OC)CCCCC=C12	0.1	0.6	·	0.5	-0.4	·	·
COc1ccc(Cl)cc1C(=O)Nc1ccc2c(c1)OCCO2	3.0*	1.9	8.4*	10.4	8.6*	1.1	11.7*
COC(=O)[C@]12C[C@H](CC(=O)NCCCN3CCCC3=O)C(=O)N(CCC3=CCCCC3)C1=C[C@H](C1CCCC1)O[C@@H]2C	-0.8	-0.7	·	-3.6	-3.4	·	·
CN(Cc1ccco1)S(=O)(=O)c1ccc2c(c1)CCN2C(=O)CC(C)(C)C	-1.4	-1.1	·	4.1	-2.7	·	·
CN1N=C(C(=O)N2CCc3c([nH]c4ccccc34)C2c2ccccc2Cl)CCC1=O (stereo unspecified)	1.7*	2.0	0.1	12.0*	7.8*	0.3	6.9*
Cc1cccn2c1nc(=S)n2C(=O)c1ccco1	0.3	1.7	0.9	11.9*	9.5*	1.2	9.2*
CCn1c(SCC(=O)NCCc2ccccc2)nc2c([nH]c3ccccc32)c1=O	0.3	0.6	0.5	3.9	7.2*	-0.1	6.7*
COc1ccc(CCNc2nc3ccccc3n3nnnc23)cc1OC	-0.2	-0.6	3.7	6.5	7.7*	0.0	1.9
CCOc1ncccc1C(=O)Nc1ccc(Cl)cc1	-0.9	0.4	-1.7	4.1	1.8	·	·
CN(C)Cc1c(C(=O)Nc2ccccc2)[nH]c2ccccc12	0.9	1.5	0.8	9.4	7.1*	-0.3	1.0
COc1cc(SC)ccc1C(=O)Nc1ccccc1	0.3	2.3	2.4	9.2	7.7*	0.8	8.3*
O=C1c2cccc(NCCNCCO)c2C(=O)c2cccc(NCCNCCO)c21	0.7	-5.5	-0.8	-0.5	8.9*	2.4	14.5*
COc1cc2c(cc1OC)C(c1ccccc1)=NCC2	-0.9	-0.7	-1.5	-0.5	7.8*	-0.4	0.3
c1ccc2c(c1)oc1c(Nc3ccc4c(c3)OCCO4)ncnc12	0.6	3.6	-0.1	12.2*	9.1*	1.4	6.4*
CC(C)(C)c1ccc(S(=O)(=O)N2CCCC(C(=O)NCCN3CCC(Cc4ccccc4)CC3)C2)cc1 (stereo unspecified)	-1.2	-1.5	·	-2.6	-3.2	·	·
COc1ccccc1C(=O)NNC(=O)c1ccc2ccccc2c1	-1.1	-0.4	0.9	0.0	-0.4	·	·
N/C(=N\OC(=O)c1cccc2ccccc12)c1ccc(Br)cc1	2.2*	0.2	-1.7	-1.5	8.9*	-0.2	4.0
O=C(/C=C/Nc1cccc(F)c1)c1ccco1	1.4*	2.6	3.1	11.7*	8.8*	1.1	8.1*
COC(=O)[C@]12C[C@H](CC(=O)NCc3ccc(OC)c(OC)c3)C(=O)N(CCc3ccc(OC)c(OC)c3)C1=C[C@H](C(C)(C)C)O[C@@H]2C	-1.4	-0.1	·	-2.1	-2.6	·	·
Cc1cc(NC(=O)CCC(=O)N(c2cccc(F)c2)C(C(=O)NC2CCCC2)c2ccc(C)o2)no1 (stereo unspecified)	-1.6	-0.1	2.3	-0.7	-2.8	·	·
CC(C)(C)OC(=O)NCCc1ccccc1/C=C/S(=O)(=O)NC1CCCC1	-1.6	-2.2	·	-2.4	-2.9	·	·
SMILES	ssDAF-12 act	DAX1 inh-1	DAX1 inh-2	hgDAF12 agonist	hcDAF-12 act	LXR ag	hcDAF12 conf
Cc1ccnc(NC(=S)NC(=O)c2cccs2)c1	2.1*	4.3*	3.9	19.1*	13.6*	2.0	10.9*
NC(=O)CSc1nc(N)c2c3c(sc2n1)CCCCC3	-0.9	0.1	-0.4	1.0	-1.1	·	·
N#Cc1c(SCC(=O)Nc2nc3ccccc3s2)sc2c(O)cc(=O)[nH]c12	0.8	0.7	-1.1	3.8	7.9*	0.2	5.1
NC(=O)c1ccc(CSc2nc3ccccc3s2)cc1	0.6	1.1	0.4	7.9	8.1*	0.3	4.0
COc1cccc(C(=O)n2ccc3ccc(-c4ccc5ccn(C(=O)c6cccc(OC)c6)c5c4)cc32)c1	-0.5	-0.7	·	0.5	0.3	·	·
c1ccc2c(C3=NNC(=NC4CCCCC4)SC3)c[nH]c2c1	1.5*	0.4	-0.7	3.5	9.3*	0.0	4.6
O=C(NCc1ccco1)C1CCCN(S(=O)(=O)c2ccc([N+](=O)[O-])cc2)C1 (stereo unspecified)	0.0	-0.3	·	0.6	-1.4	·	·
C/C(=C\C(=S)Nc1ccccc1)Nc1ccc2ccccc2c1	0.1	0.5	-0.7	3.0	6.9*	0.5	5.3
Cc1ccc(-c2nc3ncccn3c2NC(=O)c2cccc(C)c2)cc1	-1.3	0.1	·	0.9	-2.0	·	·
CC(C)c1ccccc1NC(=O)COC(=O)Cc1c[nH]c2ccccc12	1.3*	0.7	0.3	2.5	7.9*	-0.2	4.3
O=C(Nc1cccc(Cl)c1)OC1CCC12CCC(c1ccccc1)CC2 (stereo unspecified)	-1.6	-1.1	·	-0.6	1.1	·	·
N#C/C(=C\c1ccc(-c2nc3ccccc3s2)o1)C(N)=O	0.8	0.2	-0.7	5.4	6.8*	0.7	3.9
Cc1cnc(NC(=O)C2COc3ccccc3O2)s1 (stereo unspecified)	-0.7	1.0	-3.1	3.9	9.2*	1.1	7.2*
Cc1cc(C)c2nc(/N=C(\N)NC(=O)c3ccccc3)nc(C)c2c1	-0.2	1.5	2.5	4.9	6.9*	-0.3	1.9
COc1ccc(C(=O)CSc2nnc(-c3ccc(C(C)(C)C)cc3)n2C)cc1	-1.4	-0.4	·	3.9	-3.4	·	·
COC(=O)[C@]12C[C@H](CC(=O)NCC3CCCCC3)C(=O)N(Cc3ccc(Cl)cc3Cl)C1=C[C@H](C1CCCC1)O[C@@H]2C	-0.8	-0.1	·	2.0	-2.6	·	·

Screens deposited in PubChem BioAssay by The Scripps Research Institute Molecular Screening Center.
